Results on 52 compounds are retold here after PubChem BioAssay AID504582 (Broad Institute, 2011).

Among all 340,000 compounds or so, about 2,300 (0.68%) were called active. For the sample, actives were picked, then their nearest neighbours and some compounds at random. Values without a mark were called inactive. No stated cut-off is given here; in the data, active means growth rescue above about 28% (passing the limit was not always enough); inconclusive means no clear call, values can overlap the other calls.

The assay can be described thus: rescue of yeast from PfHsp40 toxicity, primary screen, S. cerevisiae, ATP luminescence (AID 504582).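 Further: yeast W303a lacking pdr1 and pdr3 grown in galactose medium; growth measured after three days at 30 °C.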 Particulars: S. cerevisiae expressing PfHsp40, growth rescue, at 12.5 µM, hits give high values.
In the case of `O=C1c2ccccc2C2=Nc3ccccc3SC(c3ccccc3F)C12` (configuration not stated), the growth rescue was 152% (active). `CN(C)Cc1c(O)ccc2c(=O)c(-c3ccccc3Cl)coc12`: the growth rescue is -1.86%.

As to `COc1ccc(OCc2ccc(-c3nc4ccccc4c(=O)n3N)o2)cc1`, the growth rescue is 0.704%. In the case of `CCOC(=O)C(C)n1cnc2scc(-c3ccc(C)c(C)c3)c2c1=O` (configuration not stated), the growth rescue is 4.82%. The result for `COc1ccc(C(=O)Nc2cc(C)c(NC(=O)c3ccccc3OC)cn2)cc1` reads 1.75%; that for `O=[N+]([O-])c1ccc(N2CCN(S(=O)(=O)c3ccccc3)CC2)cc1N1CCc2ccccc2C1`, -0.201%; that for `COc1ccccc1C1CCN(C(=S)Nc2ccc(Br)cc2)CC1`, 41.2% (active). Turning to `CN1c2ccc([N+](=O)[O-])cc2C(C)(C)C12C=Cc1cc(C(=O)O)ccc1O2` (configuration not stated), the growth rescue was 200% (active). As to `CCCCNc1nc2c(c(=O)n(C)c(=O)n2C)n1Cc1cccc(OC)c1`, the growth rescue is 0.511%.

Consider `CCCc1nc2sc3c(c2c(=O)n1NC(=O)CCCl)CCCC3`, for which the growth rescue was -0.355%.

In the case of `Cc1ccc(OCC(=O)NNC(=S)NCc2ccccc2)cc1`, the growth rescue was -0.289%. Regarding `Cc1onc(-c2ccccc2)c1C(=O)NNC(=S)NC(=O)c1ccc(F)cc1`, the growth rescue was 45.5% (active).

Turning to `CCn1c(/C=C/Nc2ccccc2)[n+](CC)c2ccc(C(=O)OCC(F)(F)F)cc21`, the growth rescue was -1.14%.

Regarding `Cn1c(C(=O)N2CCCC(C(=O)NCc3ccccc3)C2)cc2sccc21` (configuration not stated), the growth rescue was 0.412%. `Cc1ccc(/C=N/NC(=O)C2=NNC(c3ccccc3)(c3ccccc3)C2)c(O)c1`: the growth rescue was -0.682%.

With `CC1CCCC(NC(=O)c2cc(S(=O)(=O)N3CCCCC3)ccc2Cl)C1C` (configuration not stated), the growth rescue was 2.29%. The result for `Cc1cccc(-c2nc(Nc3ccc(O)cc3)c3ccccc3n2)c1` reads 101% (active); that for `CC[C@]12c3[nH]c4ccc(OC)cc4c3CCN1C(=O)C(CC(=O)NCc1ccco1)C[C@@H]2C(=O)N1CCN(C(=O)C2CC2)CC1` (some centres not stated), -1.76%.

Consider `CCOc1cc(/C=C(/C#N)c2ccc(Cl)cc2)cc(Cl)c1OCC(=O)O`, for which the growth rescue was -0.745%. As for `O=C(CSc1ccc(-c2ccc(-n3cccn3)cc2)nn1)Nc1ccc([N+](=O)[O-])cc1`, the growth rescue was 0.191%.

For `CCN(CC)c1ccc(/C=N/NC(=O)c2cnccn2)c(O)c1`, the growth rescue was 77.4% (active).

For the compound `Cc1ccnc2nc(C(=O)Nc3nnc(-c4ccccc4)o3)nn12`, the growth rescue is -0.238%. In the case of `Cc1ccc(C)c(C(=O)N2CCC(n3nccc3NC(=O)C3CC3)CC2)c1`, the growth rescue is -0.915%. Regarding `CCOC(=O)CNC(=O)CSc1ncccc1-c1nc2ccccc2[nH]1`, the growth rescue is 0.257%. With `CCCCNC(=S)N/N=C1\CCCCc2ccccc21`, the growth rescue was 63.9% (active). `CCC(=O)N1CCN(c2ccccc2NC(=O)COc2cccc(C)c2C)CC1`: the growth rescue is 2.68%. In the case of `O=C1/C(=C/c2coc3ccc(O)cc3c2=O)SC(=S)N1c1ccccc1`, the growth rescue is -0.334%.

Regarding `COc1ccc(-c2nc3n(c(=O)c2C#N)CCS3)c(OC)c1`, the growth rescue is -0.93%.

As for `O=C1c2ccccc2C(=O)N1CCC#Cc1ccc2cc(C3(O)CCCCC3)oc(=O)c2c1`, the growth rescue was 0.213%. Then `CCOC(=O)C(C)Oc1cccc2c(=O)n(CC(=O)N3CCc4ccccc43)ccc12` (configuration not stated), with 92.2% (active); and `COCCN(C(=O)c1ccccc1F)c1c(N)n(Cc2ccccc2)c(=O)[nH]c1=O`, with -0.643%; and `Cc1cc(C(=O)CC#N)c(C)n1CC(F)(F)F`, with 0.147%. With `COc1ccc(N2CCN(C(=O)CNC(=O)c3ccc(Br)o3)CC2)cc1`, the growth rescue is 0.176%. Turning to `CCC(CC)NC(=O)/C=C/c1cccc([N+](=O)[O-])c1`, the growth rescue is -2.62%. On to `CCc1ccccc1N(CC(=O)N1CCN(c2ccccc2F)CC1)S(C)(=O)=O`, for which the growth rescue was 0.191%. The result for `CC1(C)C=Cc2c(ccc3c2OC[C@@H](c2ccc(O)cc2O)C3)O1` reads 232% (active); that for `Cn1cccc1C(C#N)c1ccccc1C#N` (configuration not stated), -0.257%; that for `Cn1c(CCC(=O)OCC(=O)NCc2ccccc2Cl)nc(=O)c2ccccc21`, 1.08%.

As to `CCn1c(O)c2ccc(C(=O)N=NC(=O)c3cccnc3)cc2c1O`, the growth rescue is -1.24%. The result for `COc1cc(/C=N/O)cc(Br)c1OCc1cccc(Cl)c1` reads 157% (active); that for `CC(=O)Nc1nc(N(C)C)nc(N(C)C)n1`, 1.85%. For the compound `Cc1ccc(-c2nn(-c3ccccc3)cc2C(=O)NC2CCC(O)CC2)cc1` (configuration not stated), the growth rescue was -0.972%.

`Cc1c(NC(=O)C(C)Oc2cccc(Cl)c2)c(=O)n(-c2ccccc2)n1C` (configuration not stated): the growth rescue is 0.003%. In the case of `COc1cccc(CNC(=O)CCC2CCCN(C(=O)c3cc(C)[nH]n3)C2)c1` (configuration not stated), the growth rescue is 1.27%. `CN(C)CCOC(=O)C(c1ccccc1)C1(O)CCCC1` (configuration not stated): the growth rescue is 0.536%.

On to `COc1ccnc(Oc2ccccc2)c1-c1ncn[nH]1`, for which the growth rescue is -2.24%. For the compound `Cc1cc(S(=O)(=O)NC2CCCC2)ccc1-n1cnnn1`, the growth rescue is 0.47%.

Consider `COc1cccc(CNC(=O)C2CCCN(S(=O)(=O)N3CC(C)CC(C)C3)C2)c1` (configuration not stated), for which the growth rescue was 0.206%. As for `O=C(CSc1n[nH]c(-c2cccnc2)n1)Nc1ccc(Cl)cc1`, the growth rescue is -2.05%. For `Cc1cc(N=Nc2ccc3ccccc3c2)ccc1O`, the growth rescue was 91.3% (active). Consider `CC12CCC(C(=O)N(NC(=O)c3ccccc3O)C1=O)C2(C)C` (configuration not stated), for which the growth rescue was 64.6% (active). With `COc1ccccc1NC(=S)N1CCN(C(c2ccccc2)c2ccccc2)CC1`, the growth rescue was -0.67%.
